Most compounds without a hit are left out; they make up all but 2.7% or so of the library.
PP5 inh – PP5 (human) phosphatase inhibition; inhibition, % at 6.7 µM; P53041; hit rate 0.18% among 320,000; purified PP5c, OMFP substrate fluorescence;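 active means inhibition above the campaign's mean inhibition across all tested compounds plus 3 SD, cut at about 9.5% in these data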
ANO1 block – mouse TMEM16A channel inhibition, primary screen; Q8BHY3; HEK293 TMEM16A/YFP iodide influx fluorescence, ionomycin; hit rate 1.2% among 310,000; normalized B-score (activity score, 25-100; higher = stronger inhibition) at 10 µM; AID 588511;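 active means ratio plate-corrected score three or more library SD toward inhibition, starting fluorescence score within five deviations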;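 further: score derived from kinetic fluorescence span divided by baseline fluorescence per well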
DNA FID counter – displaces DNA intercalator in HCV helicase counter-screen; DNA fluorescent intercalator displacement, fluorescence; inhibition, % at 7.9 µM; hit rate 0.17% among 290,000; AID 1845; in the data active means inhibition above about 37%;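 further: higher means more ethidium bromide displaced from hairpin DNA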
ANO1 activ – mouse TMEM16A channel activation, primary screen | B-score at 10 µM | hit rate 0.3% among 340,000 | HEK293 TMEM16A/YFP-H148Q/I152L, iodide quench fluorescence; active compounds read low;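 active means fluorescence-ratio B-score plate-corrected deviation score at least 3 library SD below zero, with starting fluorescence score within 5 deviations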;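 further: channel opened by trigger with iodide after compound preincubation; score built on the fluorescence ratio of max minus min over baseline; more negative score means more quench and so TMEM16A activation or potentiation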
PP1 counter – PP1-alpha (human) inhibition in PP5 counter-screen | hit rate 0.9% among 320,000 | inhibition, % at 6.7 µM | P62136 | purified PP1alpha, OMFP fluorescence;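 active means inhibition above the mean inhibition of all tested compounds plus 3 SD, computed separately for each screening campaign, cut at about 15% in these data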
PREPL inh – inhibitors of human prolyl oligopeptidase-like enzyme PREPL. hit rate 0.68% among 320,000. AID 2751. Q4J6C6. recombinant PREPL, fluorescence polarization activity-based probe. inhibition, % at 5.96 µM; in the data active means inhibition above about 43%
TMEM16A reconf – re-confirmation of mouse TMEM16A chloride channel inhibitors. shares compounds with ANO1 block. HEK293 TMEM16A/YFP-H148Q, iodide quench fluorescence; ionomycin added to raise cell calcium. inhibition, % at 10 µM. hit rate 39% among 2,300. AID 652189;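 active means mean duplicate percent inhibition, scaled so buffer wells are 0 and the reference blocker 100, over three buffer SD above buffer mean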
TMEM16A Ca cntr – counter-screen for TMEM16A inhibitors: effect on calcium mobilization. shares compounds with ANO1 block. TMEM16A/YFP HEK293, Fluo4 calcium mobilization. calcium response (% of ionomycin), % at 10 µM. hit rate 2% among 2,300. AID 652231;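 active means duplicate-averaged calcium signal over 20% of the ionomycin maximum, relative to buffer baseline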;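 further: each well's signal is peak minus trough fluorescence divided by its pre-addition baseline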
Parental YFP cnt – counter-screen for TMEM16A inhibitors: effect in parental YFP-HEK293 cells. shares compounds with ANO1 block. iodide YFP quench, ionomycin. YFP ratio F(max-min)/F0 at 10 µM. 2,300 tested, under 10 active. AID 652233;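 active means yellow fluorescent protein signal ratio exceeding the buffer control mean by over 5 SD of those controls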;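 further: ratio is mean of duplicate wells from kinetic YFP trace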
ClC-1 inh – rat ClC-1 inhibition, TMEM16A specificity screen. shares compounds with ANO1 block. 2,300 tested, under 10 active. AID 652236. CHO ClC-1-YFP, iodide influx fluorescence quench; iodide control reads 0, buffer control 100. ratio percent, % at 10 µM;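 active means duplicate-mean ratio percent above the mean of iodide-only control wells, which defines zero, plus 5 of their SD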;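 further: higher percent means stronger block of ClC-1 iodide influx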
Target sequence (P35524 whole entry, looked up): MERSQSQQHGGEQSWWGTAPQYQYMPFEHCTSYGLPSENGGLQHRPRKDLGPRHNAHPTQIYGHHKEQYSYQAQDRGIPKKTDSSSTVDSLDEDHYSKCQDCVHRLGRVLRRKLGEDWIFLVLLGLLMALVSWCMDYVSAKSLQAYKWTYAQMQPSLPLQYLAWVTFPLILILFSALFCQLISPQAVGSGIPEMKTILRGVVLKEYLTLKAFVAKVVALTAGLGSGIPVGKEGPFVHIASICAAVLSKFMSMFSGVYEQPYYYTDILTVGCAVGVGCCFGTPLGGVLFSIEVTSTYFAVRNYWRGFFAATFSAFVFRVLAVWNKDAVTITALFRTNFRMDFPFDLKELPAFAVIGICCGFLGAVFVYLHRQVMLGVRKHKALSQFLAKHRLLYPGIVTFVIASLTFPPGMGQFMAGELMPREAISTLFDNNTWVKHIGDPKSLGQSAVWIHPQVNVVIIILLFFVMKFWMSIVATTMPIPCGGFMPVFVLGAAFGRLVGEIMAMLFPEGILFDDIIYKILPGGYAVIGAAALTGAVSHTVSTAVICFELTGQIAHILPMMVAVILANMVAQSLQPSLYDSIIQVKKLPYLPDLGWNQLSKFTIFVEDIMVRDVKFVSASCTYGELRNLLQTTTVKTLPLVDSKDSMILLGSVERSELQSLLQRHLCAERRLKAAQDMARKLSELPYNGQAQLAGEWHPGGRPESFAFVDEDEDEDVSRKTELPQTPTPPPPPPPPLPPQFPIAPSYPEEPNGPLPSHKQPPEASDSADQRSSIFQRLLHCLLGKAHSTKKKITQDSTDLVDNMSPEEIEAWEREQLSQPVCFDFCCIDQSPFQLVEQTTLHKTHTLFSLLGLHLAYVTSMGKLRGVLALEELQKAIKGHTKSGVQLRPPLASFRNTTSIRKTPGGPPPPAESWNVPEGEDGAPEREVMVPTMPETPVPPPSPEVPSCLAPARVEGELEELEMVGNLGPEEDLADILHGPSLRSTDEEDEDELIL
A number is an active result.

Results for COc1ccc(C2/C(=C(/O)c3ccc(C)cc3)C(=O)C(=O)N2c2ccccn2)cc1OC (stereo not drawn) ?
PP5 inh: inactive; ANO1 block: inactive; DNA FID counter: inactive; ANO1 activ: inactive; PP1 counter: inactive; PREPL inh: inactive

Results for OC(COC(c1ccccc1)c1ccccc1)CN1CCN(c2cccc(Cl)c2)CC1 (stereo not drawn) ?
PP5 inh: inactive; ANO1 block: 25; DNA FID counter: inactive; ANO1 activ: inactive; PP1 counter: inactive; PREPL inh: inactive; TMEM16A reconf: inactive; TMEM16A Ca cntr: inactive; Parental YFP cnt: inactive; ClC-1 inh: inactive

What do the screens show for `COCCn1c(SCc2csc(-c3ccccc3)n2)nc2ccccc21`?
PP5 inh: inactive; ANO1 block: 100; DNA FID counter: inactive; ANO1 activ: inactive; PP1 counter: inactive; PREPL inh: inactive; TMEM16A reconf: 24.0%; TMEM16A Ca cntr: inactive; Parental YFP cnt: inactive; ClC-1 inh: inactive

What do the screens show for `CCC(C)Sc1nc(O)cc(=O)[nH]1` (stereo not drawn)?
PP5 inh: inactive; ANO1 block: inactive; DNA FID counter: inactive; ANO1 activ: inactive; PP1 counter: inactive; PREPL inh: inactive

How did CCOC(=O)c1ccc(NC(=O)CSc2ccc(-c3cccnc3)nn2)cc1 do in these assays?
PP5 inh: inactive; ANO1 block: 25; DNA FID counter: inactive; ANO1 activ: inactive; PP1 counter: inactive; PREPL inh: inactive; TMEM16A reconf: inactive; TMEM16A Ca cntr: inactive; Parental YFP cnt: inactive; ClC-1 inh: inactive

How did C=CC[C@@H](CC(=O)N(CCO)Cc1ccccc1)C(=O)NC[C@H](OC(=O)[C@@H](CC=C)Cc1ccc(F)cc1)c1ccccc1 do in these assays?
ANO1 activ: inactive; PREPL inh: inactive

How did CCCCNC(=S)Nc1ccc(C(F)(F)F)cc1 do in these assays?
PP5 inh: inactive; ANO1 block: 100; DNA FID counter: inactive; ANO1 activ: inactive; PP1 counter: inactive; PREPL inh: inactive; TMEM16A reconf: 40.0%; TMEM16A Ca cntr: inactive; Parental YFP cnt: inactive; ClC-1 inh: inactive

Results for CCN(CC)S(=O)(=O)c1ccc(N/N=C/c2cc(OC)c(OC)cc2OC)nc1 ?
PP5 inh: inactive; ANO1 block: inactive; DNA FID counter: inactive; ANO1 activ: inactive; PP1 counter: inactive; PREPL inh: inactive

How did CCc1ccc(NSc2ccccc2[N+](=O)[O-])cc1 do in these assays?
PP5 inh: inactive; ANO1 block: 25; DNA FID counter: inactive; ANO1 activ: inactive; PP1 counter: inactive; PREPL inh: inactive; TMEM16A reconf: inactive; TMEM16A Ca cntr: inactive; Parental YFP cnt: inactive; ClC-1 inh: inactive

How did N#C/C(=C\c1coc2ccc(O)cc2c1=O)C(=O)Nc1nc2ccccc2s1 do in these assays?
PP5 inh: inactive; ANO1 block: inactive; DNA FID counter: inactive; ANO1 activ: inactive; PP1 counter: inactive; PREPL inh: inactive

What do the screens show for `COC(=O)c1ccccc1NC(=O)C1CCN(c2ncnc3c2nc2n3CCCCC2)CC1`?
PP5 inh: inactive; ANO1 block: 100; DNA FID counter: inactive; ANO1 activ: inactive; PP1 counter: inactive; PREPL inh: inactive; TMEM16A reconf: inactive; TMEM16A Ca cntr: inactive; Parental YFP cnt: inactive; ClC-1 inh: inactive

Results for O=c1[nH]c(Cc2ccccn2)nc2scc(-c3ccc(Cl)cc3)c12 ?
PP5 inh: inactive; ANO1 block: inactive; DNA FID counter: inactive; ANO1 activ: inactive; PP1 counter: inactive; PREPL inh: inactive

How did COc1ccc(OC)c(NC(=O)Nc2ccc3c(c2)OCO3)c1 do in these assays?
PP5 inh: inactive; ANO1 block: inactive; DNA FID counter: inactive; ANO1 activ: inactive; PP1 counter: inactive; PREPL inh: inactive

Results for CN1/C(=C\C=C(/C#N)C(=O)Nc2ccc(Cl)cc2)C(C)(C)c2ccccc21 ?
PP5 inh: inactive; ANO1 block: inactive; DNA FID counter: inactive; ANO1 activ: inactive; PP1 counter: inactive; PREPL inh: inactive

How did COc1cc(OC)c(C(=O)Nc2ccc3ccccc3c2)cc1OC do in these assays?
PP5 inh: inactive; ANO1 block: inactive; DNA FID counter: inactive; ANO1 activ: inactive; PP1 counter: inactive; PREPL inh: inactive

How did CCN(CC)CCCCOc1ccccc1OC do in these assays?
PP5 inh: inactive; ANO1 block: 100; DNA FID counter: inactive; ANO1 activ: inactive; PP1 counter: inactive; PREPL inh: inactive; TMEM16A reconf: inactive; TMEM16A Ca cntr: inactive; Parental YFP cnt: inactive; ClC-1 inh: inactive

What do the screens show for `O=C(Nc1nnc(-c2ccco2)o1)c1ccc2ccccc2c1`?
PP5 inh: inactive; ANO1 block: inactive; DNA FID counter: inactive; ANO1 activ: inactive; PP1 counter: inactive; PREPL inh: inactive

What do the screens show for `CCN(C(=O)C1CCCN(c2ncnc3c2nc2n3CCCCC2)C1)c1cccc(Cl)c1` (stereo not drawn)?
PP5 inh: inactive; ANO1 block: 25; DNA FID counter: inactive; ANO1 activ: inactive; PP1 counter: inactive; PREPL inh: inactive; TMEM16A reconf: inactive; TMEM16A Ca cntr: inactive; Parental YFP cnt: inactive; ClC-1 inh: inactive

Results for COc1ccc(OC)c(NC(=O)c2cc3ccccc3o2)c1 ?
PP5 inh: inactive; ANO1 block: inactive; DNA FID counter: inactive; ANO1 activ: inactive; PP1 counter: inactive; PREPL inh: inactive

How did CCCCn1c(SCC(=O)c2ccc(O)c(O)c2)nc2ccsc2c1=O do in these assays?
PP5 inh: inactive; ANO1 block: 100; DNA FID counter: inactive; ANO1 activ: inactive; PP1 counter: inactive; PREPL inh: inactive; TMEM16A reconf: 49.0%; TMEM16A Ca cntr: inactive; Parental YFP cnt: inactive; ClC-1 inh: inactive

Results for CCOc1ccccc1NC(=O)C1CCN(C(=O)Cc2ccccc2)CC1 ?
PP5 inh: inactive; ANO1 block: inactive; DNA FID counter: inactive; ANO1 activ: inactive; PP1 counter: inactive; PREPL inh: inactive

Results for COc1ccc(C)cc1-n1nnnc1SCc1cc(=O)n2cc(C)ccc2n1 ?
PP5 inh: inactive; ANO1 block: 25; DNA FID counter: inactive; ANO1 activ: inactive; PP1 counter: inactive; PREPL inh: inactive; TMEM16A reconf: inactive; TMEM16A Ca cntr: inactive; Parental YFP cnt: inactive; ClC-1 inh: inactive

How did C=CCC[C@H](Cc1ccc(F)cc1)C(=O)OC[C@@H](Cc1c[nH]c2ccccc12)NC(=O)[C@H](CC=C)CC(=O)N(CCO)Cc1ccccc1 do in these assays?
ANO1 activ: inactive; PREPL inh: inactive

High-throughput results (PubChem)
